Activity calls are given as the source filed them. Calls come from the whole dose curve; as a rule, active = well fitted curve in the direction sought with a large enough effect; inactive = no such curve, though single readings can be large or run the other way.
What follows are molecules tested against Alpha-galactosidase (Coffea arabica) (UniProt Q42656) (assay: Counterscreen for Glucocerebrosidase Inhibitors: qHTS Assay for Coffee Bean alpha-Galactosidase at pH 5.9 (AID 998)). Settings: coffee bean alpha-galactosidase enzyme assay; series mostly up to 76.9 µM.
Outline: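 Green coffee bean enzyme (2 nM final) was incubated with compounds (0.7 nM–77 uM) and 4-methylumbelliferyl alpha-D-galactopyranoside (80 uM) in citrate buffer pH 5.9, 20 min at room temperature. High-pH stop; fluorescence 365/440 nm; AC50 from Hill fits.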

Chain of Alpha-galactosidase (Coffea arabica) (Q42656 whole entry, looked up): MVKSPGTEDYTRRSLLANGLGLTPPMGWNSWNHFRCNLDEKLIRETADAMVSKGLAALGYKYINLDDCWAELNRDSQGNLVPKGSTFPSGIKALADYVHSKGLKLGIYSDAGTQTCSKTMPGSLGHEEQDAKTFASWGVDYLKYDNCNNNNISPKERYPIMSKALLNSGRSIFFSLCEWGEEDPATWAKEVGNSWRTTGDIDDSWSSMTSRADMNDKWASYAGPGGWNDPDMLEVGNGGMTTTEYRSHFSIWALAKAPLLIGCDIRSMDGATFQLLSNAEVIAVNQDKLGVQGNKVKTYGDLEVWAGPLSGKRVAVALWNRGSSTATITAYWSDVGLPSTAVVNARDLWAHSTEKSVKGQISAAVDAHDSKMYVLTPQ

Compound	outcome
Oc1ccc(O)cc1	inactive
OCCN1CCN(CCCN2c3ccccc3C=Cc3ccccc32)CC1	inactive
C[C@]12CCC(=O)C=C1CC[C@@H]1[C@@H]2CC[C@@]2(C)[C@H]1CC[C@]2(O)C(=O)CO	inactive
C=Cc1c(C)c2cc3[nH]c(cc4nc(cc5nc(cc1[nH]2)C(C)=C5CCC(=O)O)C(CCC(=O)O)=C4C)c(C)c3C=C	inactive
Cn1cnc2c1c(=O)[nH]c(=O)n2C	inactive
Cc1ccc(N(CC2=NCCN2)c2cccc(O)c2)cc1	inactive
CC1=C(CC(=O)O)c2cc(F)ccc2/C1=C\c1ccc(S(C)=O)cc1 (centres undefined)	inactive
C(=C\c1ccccc1)/CN1CCN(C(c2ccccc2)c2ccccc2)CC1	inactive
O=C(O)CN(CCOCCOCCN(CC(=O)O)CC(=O)O)CC(=O)O	inactive
N[C@@H](Cc1c[nH]c2ccc(O)cc12)C(=O)O	inactive
C[N+](C)(C)CCCCCCCCCC[N+](C)(C)C	inactive
O=C(CCNNC(=O)c1ccncc1)NCc1ccccc1	inactive
O=C(CCCN1CCC(O)(c2cccc(C(F)(F)F)c2)CC1)c1ccc(F)cc1	inactive
COC(=O)[C@@H](N)Cc1ccc(O)c(O)c1	inactive
Cc1[nH]c(=O)c(C#N)cc1-c1ccc2nccn2c1	inactive
Cc1ccc(=O)n(-c2ccccc2)c1	inactive
CN(C)CCCN1c2ccccc2Sc2ccccc21	inactive
C[C@]12CCC(=O)C=C1CC[C@@H]1[C@@H]2C(=O)C[C@@]2(C)[C@H]1CC[C@]2(O)C(=O)CO	inactive
CCCCNc1c(C(=O)OCC)c(C)nc2c1cnn2CC	inactive
